About 1,700 (71%) of roughly 2,400 compounds were called active.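 Rule for the calls: active = choline transporter activity left, mean of duplicates at 10 µM, below buffer-only control mean minus 3 SD; inactive = the rest.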 The set was probably picked from earlier hits. Not all results are given here.
These molecules were tested against High affinity choline transporter 1 (Homo sapiens) (UniProt Q9GZV3) (assay: CHT inhibitors, confirmation, cell-based, membrane potential dye, duplicate (AID 493221)). Details: CHT-expressing cells, at 10 µM, LV-to-AA substituted CHT, HEK293 cells.
Chain of High affinity choline transporter 1 (Homo sapiens) (Q9GZV3 whole entry, looked up): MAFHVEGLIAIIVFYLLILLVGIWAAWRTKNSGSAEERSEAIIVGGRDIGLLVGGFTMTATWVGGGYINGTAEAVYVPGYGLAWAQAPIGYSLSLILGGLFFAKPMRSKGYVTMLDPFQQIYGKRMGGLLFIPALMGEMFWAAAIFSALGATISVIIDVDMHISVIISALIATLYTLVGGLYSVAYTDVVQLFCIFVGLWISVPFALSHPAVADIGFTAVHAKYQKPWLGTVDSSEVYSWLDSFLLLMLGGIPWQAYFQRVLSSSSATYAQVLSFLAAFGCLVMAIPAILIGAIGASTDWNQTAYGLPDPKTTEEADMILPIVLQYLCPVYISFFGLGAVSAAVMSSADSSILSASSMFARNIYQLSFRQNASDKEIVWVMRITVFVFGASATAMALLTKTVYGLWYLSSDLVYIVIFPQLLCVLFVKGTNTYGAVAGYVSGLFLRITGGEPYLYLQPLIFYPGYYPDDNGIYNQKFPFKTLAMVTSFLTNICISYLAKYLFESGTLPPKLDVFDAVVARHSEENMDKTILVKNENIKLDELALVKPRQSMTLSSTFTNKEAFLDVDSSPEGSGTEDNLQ

Row | Structure (SMILES) | CHT activity remaining % of control (hits give low values)
1 | Cc1nc2ccccn2c1P(=S)(N1CCCCC1)N1CCCCC1 | 61.1% (active)
2 | COc1ccccc1N1CCN(C(CNC(=O)Oc2ccccc2)c2cccnc2)CC1 (stereo not drawn) | inactive
3 | C[N+]1(C)CCOC(O)(c2ccc(-c3ccc(C4(O)C[N+](C)(C)CCO4)cc3)cc2)C1 (stereo not drawn) | 4.79% (active)
